Six compounds from PubChem BioAssay (NCATS) can be followed below.

In the assay the target is Nicotinamide N-methyltransferase (Homo sapiens) (UniProt P40261). The assay is described as follows: Confirmatory Screen for Target Class Profiling of Small Molecule Inhibitors of Methyltransferases (AID 1745852). The following applies: MTase-Glo luminescence, SAH detection, recombinant enzyme; measured here: NNMT max response; stronger effect = lower value.
Nicotinamide N-methyltransferase (Homo sapiens), sequence (P40261 whole entry, looked up): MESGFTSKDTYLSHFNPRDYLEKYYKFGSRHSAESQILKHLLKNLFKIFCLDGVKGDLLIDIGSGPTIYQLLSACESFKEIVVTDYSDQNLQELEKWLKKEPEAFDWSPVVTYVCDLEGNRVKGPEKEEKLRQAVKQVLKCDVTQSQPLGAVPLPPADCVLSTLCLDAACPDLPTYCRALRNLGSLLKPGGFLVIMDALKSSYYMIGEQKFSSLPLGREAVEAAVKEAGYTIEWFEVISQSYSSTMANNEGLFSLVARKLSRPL
`CC[C@@H](CO)NC(=O)[C@@H]1C=C2c3cccc4c3c(cn4C)C[C@H]2N(C)C1`: the activity was -2.9%. On to `N#CC(C#N)=Cc1ccc(O)c(O)c1`, for which the activity was -6.68%. To `CC[N+](CC)(CC)CC` belongs -4.15%. As to `CN1C[C@H](CNC(=O)OCc2ccccc2)C[C@@H]2c3cccc4c3c(cn4C)C[C@H]21`, the activity was -16.1%. As for `Nc1ccncc1`, the figure is -30.8%.

`CC(C)=CCOc1c2occc2cc2ccc(=O)oc12`: the activity was -26.3%.
